Assay results as given in PubChem BioAssay AID1159580 (chemical genetic matrix, 2015).
Several values for one entry are separate records, joined by “and”; a condition that tells them apart may be missing. Identical values can stand only once. Screen size: about 5,500 compounds; about 2,000 (36%) were called active. Roughly 18% stayed inconclusive and do not appear here. Rule as the data show it: active = normalized growth mostly below about 0.91 (no sharp cut-off); inconclusive = no clear call, values can overlap the other calls; inactive = mostly above about 0.92. The list shows a part of the results.

Experiment: chemical genetic growth profiling, strain panel (AID 1159580);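 also: tested at 20 µM; growth read once vehicle control cultures reached saturation at 30 °C; 1 = growth at the plate median or of vehicle wells; lower values mean less growth of the strain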
Settings: growth OD

Measured: normalized growth

CC/C(=C(\c1ccccc1)c1ccc(OCCN(C)C)cc1)c1ccccc1
active: S. cerevisiae deletion strains, locus YKL009W, strain mrt4, stronger effect = lower value 0.79 | S. cerevisiae deletion strains, locus YKL160W, strain elf1, stronger effect = lower value 0.13 | S. cerevisiae deletion strains, locus YKL190W, strain CNB1, stronger effect = lower value 0.045 | S. cerevisiae deletion strains, locus YKR001C, strain vps1, stronger effect = lower value 0.064 | S. cerevisiae deletion strains, locus YKR026C, strain gcn3, stronger effect = lower value 0.184 | S. cerevisiae deletion strains, locus YKR091W, strain srl3, stronger effect = lower value 0.0995 | S. cerevisiae deletion strains, locus YLL001W, strain dnm1, stronger effect = lower value 0.0862 | S. cerevisiae deletion strains, locus YLL026W, stronger effect = lower value 0.0741 | S. cerevisiae deletion strains, locus YLL041C, strain sdh2, stronger effect = lower value 0.115 | S. cerevisiae deletion strains, locus YLR027C, strain aat2, stronger effect = lower value 0.0818 | S. cerevisiae deletion strains, locus YLR039C, strain RIC1, stronger effect = lower value 0.0749 | S. cerevisiae deletion strains, locus YLR058C, strain SHM2, stronger effect = lower value 0.0464 | S. cerevisiae deletion strains, locus YLR102C, strain apc9, stronger effect = lower value 0.0601 | S. cerevisiae deletion strains, locus YLR113W, strain HOG1, stronger effect = lower value 0.822 | S. cerevisiae deletion strains, locus YLR221C, strain rsa3, stronger effect = lower value 0.121 | S. cerevisiae deletion strains, locus YLR258W, strain gsy2, stronger effect = lower value 0.0791 | S. cerevisiae deletion strains, locus YLR262C, strain YPT6 (second series), stronger effect = lower value 0.182 | S. cerevisiae deletion strains, locus YLR262C, strain YPT6, stronger effect = lower value 0.0867 | S. cerevisiae deletion strains, locus YLR268W, strain sec22, stronger effect = lower value 0.0695 | S. cerevisiae deletion strains, locus YLR320W, strain mms22, stronger effect = lower value 0.171 | S. cerevisiae deletion strains, locus YLR330W, strain CHS5, stronger effect = lower value 0.0509 | S. cerevisiae deletion strains, locus YLR342W, strain FKS1 (second series), stronger effect = lower value 0.0626 | S. cerevisiae deletion strains, locus YLR342W, strain FKS1, stronger effect = lower value 0.0912 | S. cerevisiae deletion strains, locus YLR357W, strain rsc2, stronger effect = lower value 0.181 | S. cerevisiae deletion strains, locus YLR370C, strain arc18, stronger effect = lower value 0.0663 | S. cerevisiae deletion strains, locus YLR371W, strain rom2, stronger effect = lower value 0.0629 | S. cerevisiae deletion strains, locus YLR384C, strain iki3, stronger effect = lower value 0.223 | S. cerevisiae deletion strains, locus YLR418C, strain cdc73, stronger effect = lower value 0.105 | S. cerevisiae deletion strains, locus YML016C, strain PPZ1, stronger effect = lower value 0.0451 | S. cerevisiae deletion strains, locus YML032C, strain rad52, stronger effect = lower value 0.0687 | S. cerevisiae deletion strains, locus YML120C, strain ndi1, stronger effect = lower value 0.114 | S. cerevisiae deletion strains, locus YML124C, strain tub3, stronger effect = lower value 0.0591 | S. cerevisiae deletion strains, locus YMR058W, strain fet3, stronger effect = lower value 0.0718 | S. cerevisiae deletion strains, locus YMR078C, strain ctf18, stronger effect = lower value 0.0689 | S. cerevisiae deletion strains, locus YMR125W, strain sto1, stronger effect = lower value 0.131 | S. cerevisiae deletion strains, locus YMR129W, stronger effect = lower value 0.0877 | S. cerevisiae deletion strains, locus YMR205C, strain PFK2, stronger effect = lower value 0.172 | S. cerevisiae deletion strains, locus YMR223W, strain ubp8, stronger effect = lower value 0.0676 | S. cerevisiae deletion strains, locus YMR231W, strain pep5, stronger effect = lower value 0.0689 | S. cerevisiae deletion strains, locus YMR263W, strain SAP30, stronger effect = lower value 0.0557 | S. cerevisiae deletion strains, locus YMR307W, strain GAS1, stronger effect = lower value 0.103 and 0.123 | S. cerevisiae deletion strains, locus YNL067W, strain RPL9B, stronger effect = lower value 0.0484 | S. cerevisiae deletion strains, locus YNL071W, strain lat1, stronger effect = lower value 0.165 | S. cerevisiae deletion strains, locus YNL128W, strain TEP1, stronger effect = lower value 0.0645 | S. cerevisiae deletion strains, locus YNL153C, strain GIM3, stronger effect = lower value 0.0543 | S. cerevisiae deletion strains, locus YNL197C, strain WHI3, stronger effect = lower value 0.704 | S. cerevisiae deletion strains, locus YNL209W, strain ssb2, stronger effect = lower value 0.1 | S. cerevisiae deletion strains, locus YNL224C, strain SQS1, stronger effect = lower value 0.206 | S. cerevisiae deletion strains, locus YNL233W, strain BNI4, stronger effect = lower value 0.0506 | S. cerevisiae deletion strains, locus YNL248C, strain rpa49, stronger effect = lower value 0.555 | S. cerevisiae deletion strains, locus YNL298W, strain CLA4, stronger effect = lower value 0.744 | S. cerevisiae deletion strains, locus YNL307C, strain MCK1, stronger effect = lower value 0.0675 | S. cerevisiae deletion strains, locus YNL322C, strain KRE1, stronger effect = lower value 0.0467 and 0.567 | S. cerevisiae deletion strains, locus YNR049C, strain mso1, stronger effect = lower value 0.0842 | S. cerevisiae deletion strains, locus YNR052C, strain pop2, stronger effect = lower value 0.0611 | S. cerevisiae deletion strains, locus YOL006C, strain TOP1, stronger effect = lower value 0.0917 | S. cerevisiae deletion strains, locus YOL012C, strain htz1 0.187 | S. cerevisiae deletion strains, locus YOL147C, strain pex11, stronger effect = lower value 0.0578 | S. cerevisiae deletion strains, locus YOR001W, strain rrp6, stronger effect = lower value 0.431 | S. cerevisiae deletion strains, locus YOR061W, strain CKA2, stronger effect = lower value 0.0446 | S. cerevisiae deletion strains, locus YOR069W, strain VPS5, stronger effect = lower value 0.0459 | S. cerevisiae deletion strains, locus YOR070C, strain gyp1, stronger effect = lower value 0.0646 | S. cerevisiae deletion strains, locus YOR080W, strain dia2, stronger effect = lower value 0.408 | S. cerevisiae deletion strains, locus YOR083W, strain WHI5 (second series), stronger effect = lower value 0.185 | S. cerevisiae deletion strains, locus YOR083W, strain WHI5, stronger effect = lower value 0.0831 | S. cerevisiae deletion strains, locus YOR106W, strain vam3, stronger effect = lower value 0.0773 | S. cerevisiae deletion strains, locus YOR136W, strain idh2, stronger effect = lower value 0.0725 | S. cerevisiae deletion strains, locus YOR144C, strain elg1, stronger effect = lower value 0.0595 | S. cerevisiae deletion strains, locus YOR184W, strain ser1, stronger effect = lower value 0.0775 | S. cerevisiae deletion strains, locus YOR265W, strain rbl2, stronger effect = lower value 0.0798 | S. cerevisiae deletion strains, locus YOR270C, strain vph1, stronger effect = lower value 0.136 | S. cerevisiae deletion strains, locus YOR290C, strain snf2, stronger effect = lower value 0.125 | S. cerevisiae deletion strains, locus YOR316C, strain cot1, stronger effect = lower value 0.0588 | S. cerevisiae deletion strains, locus YPL051W, strain arl3, stronger effect = lower value 0.136 | S. cerevisiae deletion strains, locus YPL055C, strain LGE1, stronger effect = lower value 0.0697 | S. cerevisiae deletion strains, locus YPL078C, strain atp4, stronger effect = lower value 0.288 | S. cerevisiae deletion strains, locus YPL106C, strain sse1, stronger effect = lower value 0.114 | S. cerevisiae deletion strains, locus YPL240C, strain hsp82, stronger effect = lower value 0.106 | S. cerevisiae deletion strains, locus YPL241C, strain CIN2, stronger effect = lower value 0.0469 | S. cerevisiae deletion strains, locus YPL256C, strain CLN2, stronger effect = lower value 0.815 | S. cerevisiae deletion strains, locus YPR119W, strain clb2, stronger effect = lower value 0.0696 | S. cerevisiae deletion strains, locus YPR163C, strain tif3, stronger effect = lower value 0.0696 | S. cerevisiae deletion strains, locus YPR167C, strain met16, stronger effect = lower value 0.0609 | S. cerevisiae deletion strains, strain wtn01, stronger effect = lower value 0.0608 | S. cerevisiae strains, strain wild type, stronger effect = lower value 0.0464
inactive: S. cerevisiae deletion strains, locus YKL068W, stronger effect = lower value 1 | S. cerevisiae deletion strains, locus YKL085W, strain MDH1 (second series), stronger effect = lower value 0.952 | S. cerevisiae deletion strains, locus YKL085W, strain MDH1, stronger effect = lower value 0.952 | S. cerevisiae deletion strains, locus YNL175C, strain NOP13, stronger effect = lower value 0.968 | S. cerevisiae deletion strains, locus YNL183C, strain NPR1, stronger effect = lower value 0.901 | S. cerevisiae deletion strains, locus YNL250W, strain rad50, stronger effect = lower value 0.999 | S. cerevisiae deletion strains, locus YNL271C, strain bni1, stronger effect = lower value 0.953 | S. cerevisiae deletion strains, locus YNL322C, strain KRE1 (second series), stronger effect = lower value 1.07 | S. cerevisiae deletion strains, locus YOR231W, strain MKK1, stronger effect = lower value 0.894 | S. cerevisiae deletion strains, locus YPR141C, strain kar3, stronger effect = lower value 1.04
